# Measured values: PubChem BioAssay
# Active and inactive are the calls of the source. Unless noted, no rule for the calls is given here.
# Tests used:
# [1] = compounds binding Alexa647 anti-His antibody – biochemical, small-molecule microarray, 635 nm fluorescence, artefact control for SMM control protein annotation, primary screen (AID 1128); details: higher = more signal;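 also: score merges feature fluorescence with signal-to-noise for each printed compound spot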
# [2] = system: Human papillomavirus type 1a E7 protein (residues 1-88); experiment: HPV1a E7 small-molecule binders, primary screen, biochemical, small-molecule microarray, residues 1-88, 635 nm (AID 1129); details: small-molecule microarray binding, fluorescence 635 nm; higher = more signal
# [3] = biological target: Focal adhesion kinase 1 (Homo sapiens) (UniProt Q05397); experiment: PTK2 protein binding on printed compound slides – biochemical, small-molecule microarray, 635/667 nm fluorescence, BSA, DTT, primary screen (AID 1130); details: 635 nm fluorescence, higher = more signal;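 also: composite of spot emission at 667 nm and signal to noise over triplicate slides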
# Focal adhesion kinase 1 (Homo sapiens), sequence (Q05397 whole entry, looked up): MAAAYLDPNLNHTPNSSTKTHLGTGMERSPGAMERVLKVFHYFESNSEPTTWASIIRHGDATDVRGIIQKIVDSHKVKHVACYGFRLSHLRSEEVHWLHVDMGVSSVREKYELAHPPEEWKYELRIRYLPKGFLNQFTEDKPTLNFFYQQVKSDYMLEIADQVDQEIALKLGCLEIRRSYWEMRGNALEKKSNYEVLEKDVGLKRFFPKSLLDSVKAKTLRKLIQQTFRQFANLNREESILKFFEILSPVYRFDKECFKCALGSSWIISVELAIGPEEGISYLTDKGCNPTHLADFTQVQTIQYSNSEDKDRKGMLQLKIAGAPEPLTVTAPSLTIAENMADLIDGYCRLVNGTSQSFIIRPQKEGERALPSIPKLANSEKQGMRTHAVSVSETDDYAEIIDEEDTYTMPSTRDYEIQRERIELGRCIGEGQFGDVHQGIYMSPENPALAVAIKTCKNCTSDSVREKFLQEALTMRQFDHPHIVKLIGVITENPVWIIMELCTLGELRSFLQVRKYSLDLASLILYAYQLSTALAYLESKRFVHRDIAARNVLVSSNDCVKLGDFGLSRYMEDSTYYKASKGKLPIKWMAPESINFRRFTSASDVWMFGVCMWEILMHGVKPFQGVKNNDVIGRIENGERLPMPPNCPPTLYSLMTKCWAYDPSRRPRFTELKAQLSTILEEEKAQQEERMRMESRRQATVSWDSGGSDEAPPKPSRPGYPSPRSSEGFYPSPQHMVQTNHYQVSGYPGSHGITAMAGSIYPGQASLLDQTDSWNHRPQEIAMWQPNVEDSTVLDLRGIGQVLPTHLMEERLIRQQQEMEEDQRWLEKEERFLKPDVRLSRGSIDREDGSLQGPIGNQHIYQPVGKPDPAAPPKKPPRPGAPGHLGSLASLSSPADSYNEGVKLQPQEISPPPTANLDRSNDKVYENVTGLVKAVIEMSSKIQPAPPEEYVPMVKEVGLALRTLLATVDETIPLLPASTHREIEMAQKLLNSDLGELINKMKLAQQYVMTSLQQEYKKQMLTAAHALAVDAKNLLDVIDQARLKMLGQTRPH
# [4] = system: Fibrinogen (Alexa647-labelled); experiment: Alexa647-fibrinogen binding to printed small molecules – biochemical, small-molecule microarray, 635/667 nm fluorescence, artefact control for SMM control-protein annotation, profiling panel (AID 1131); details: fibrinogen-A647 binding fluorescence, higher = more signal;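 also: z-score merges 667 nm fluorescence with per-spot signal-to-noise over triplicate slides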
# [5] = biological target: Follistatin (Homo sapiens) (UniProt P19883); experiment: FST protein binding to printed compounds – biochemical, small-molecule microarray, 635/667 nm fluorescence, primary screen (AID 1132); details: 635 nm fluorescence, higher = more signal
# Follistatin (Homo sapiens), sequence (P19883 whole entry, looked up): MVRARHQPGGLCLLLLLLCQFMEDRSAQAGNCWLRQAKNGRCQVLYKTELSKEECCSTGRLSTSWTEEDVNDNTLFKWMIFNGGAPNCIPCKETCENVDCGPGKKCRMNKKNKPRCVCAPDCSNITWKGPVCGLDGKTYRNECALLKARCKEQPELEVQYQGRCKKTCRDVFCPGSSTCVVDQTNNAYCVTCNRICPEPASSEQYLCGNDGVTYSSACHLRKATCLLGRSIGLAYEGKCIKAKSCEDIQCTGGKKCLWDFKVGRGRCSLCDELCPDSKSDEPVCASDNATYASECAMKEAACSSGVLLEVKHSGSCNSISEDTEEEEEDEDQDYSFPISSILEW
# [6] = biological target: Fibroblast growth factor 2 (Homo sapiens) (UniProt P09038); experiment: basic fibroblast growth factor binding to printed compounds – biochemical, small-molecule microarray, 635/667 nm fluorescence, primary screen (AID 1133); details: FGF2, fluorescence 635/667, higher = more signal
# Fibroblast growth factor 2 (Homo sapiens), sequence (P09038 whole entry, looked up): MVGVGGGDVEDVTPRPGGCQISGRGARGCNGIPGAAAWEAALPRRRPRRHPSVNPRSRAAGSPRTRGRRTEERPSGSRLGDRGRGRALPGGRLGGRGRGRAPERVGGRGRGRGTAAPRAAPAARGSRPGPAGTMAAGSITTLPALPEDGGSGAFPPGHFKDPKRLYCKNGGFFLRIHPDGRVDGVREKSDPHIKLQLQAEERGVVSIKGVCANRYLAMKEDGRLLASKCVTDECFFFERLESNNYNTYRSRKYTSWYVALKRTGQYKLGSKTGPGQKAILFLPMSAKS
# [7] = JC-1 mitochondrial potential readout, lung cancer cells – cell-based, A549, JC-1 fluorescence, basal, 24 h, 100 nL, profiling panel (AID 1138); details: higher = more signal;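 also: A549 lung adenocarcinoma cells under basal conditions with no added stimulus; test concentration not given here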
# Lefty1 = Lefty1 protein binding to printed compounds – biochemical, small-molecule microarray, 635/667 nm fluorescence, primary screen (AID 1139); details: fluorescence 635/667, higher = more signal
# [8] = system: wheat germ agglutinin (Triticum aestivum), Alexa647-labelled; experiment: Alexa647-WGA lectin binding to printed small molecules – biochemical, small-molecule microarray, 635/667 nm fluorescence, artefact control for SMM control-protein annotation, profiling panel (AID 1140); details: WGA-A647 binding, 635 nm fluorescence, higher = more signal;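 also: score merges 667 nm feature emission with signal to noise over triplicate slides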
# [9] = biological target: Luciferin 4-monooxygenase (Photinus pyralis) (UniProt P08659); experiment: inhibition of purified Photinus pyralis luciferase – biochemical, luminescence, purified enzyme, 2006 set, primary screen (AID 1141); details: purified firefly luciferase, SteadyGlo luminescence, 30 min; higher = more signal, called active from +8 up or from −8 down;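 also: cell-free assay with purified firefly luciferase at 100 ng per well in PBS; test concentration not given here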
# Luciferin 4-monooxygenase (Photinus pyralis), sequence (P08659 whole entry, looked up): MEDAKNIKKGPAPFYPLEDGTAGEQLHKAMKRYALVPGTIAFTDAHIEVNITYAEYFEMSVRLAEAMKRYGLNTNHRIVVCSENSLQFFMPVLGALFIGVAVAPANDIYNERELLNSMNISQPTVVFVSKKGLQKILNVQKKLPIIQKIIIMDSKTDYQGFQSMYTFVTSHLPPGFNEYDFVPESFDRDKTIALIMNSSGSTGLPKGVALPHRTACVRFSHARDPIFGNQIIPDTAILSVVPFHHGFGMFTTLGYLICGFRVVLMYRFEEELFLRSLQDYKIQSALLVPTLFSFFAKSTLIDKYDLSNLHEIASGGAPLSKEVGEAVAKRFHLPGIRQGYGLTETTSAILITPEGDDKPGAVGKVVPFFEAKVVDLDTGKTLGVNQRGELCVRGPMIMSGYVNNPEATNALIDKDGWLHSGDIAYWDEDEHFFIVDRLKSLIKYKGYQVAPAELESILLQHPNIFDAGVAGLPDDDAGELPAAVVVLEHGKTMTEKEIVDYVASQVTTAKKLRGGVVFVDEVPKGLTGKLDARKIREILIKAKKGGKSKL
# [10] = system: Wnt5a (protein binding on small-molecule microarray); experiment: small molecules binding Wnt5a protein – biophysical, small-molecule microarray, 635/667 nm fluorescence, primary screen (AID 1142); details: 635 nm fluorescence, higher = more signal;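 also: fluorescence read at 667 nm with signal to noise per printed feature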
# [11] = ATP-based viability of Huh7 replicon cells – cell-based, CellTiter-Glo luminescence, basal, 48 h, cytotoxicity control for HCV replication inhibitor project, primary screen (AID 1143); details: higher = more signal, called active from +8 up or from −8 down;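 also: Huh7 hepatoma cells carrying a hepatitis C replication reporter with no stimulus; test concentration not given here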
# [12] = Pseudomonas biofilm growth suppression – PAO1 strain, BacTiter-Glo luminescence, LB-PBS, primary screen (AID 1144); details: P. aeruginosa PAO1 biofilm, 12 h, higher = more signal
# [13] = basal CRE-LacZ reporter activity in PC12 – cell-based, unstimulated, primary screen (AID 1145); details: no forskolin, luminescence, 4.5 h, higher = more signal, called active from +8 up or from −8 down
# [14] = forskolin-driven CRE-LacZ activity in PC12 – cell-based, CRE-LacZ reporter, forskolin-stimulated, primary screen (AID 1146); details: luminescence, 4.5 h, higher = more signal, called active from +8 up or from −8 down;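 also: PC12 cells with 6xCRE LacZ reporter stimulated by forskolin 10 µM; beta-galactosidase reporter signal reflecting CREB driven transcription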
# [15] = biological target: Streptavidin (Streptomyces avidinii) (UniProt P22629); experiment: compounds binding control protein streptavidin – biophysical, small-molecule microarray, 635/667 nm fluorescence, artefact control for SMM compound annotation, primary screen (AID 1147); details: higher = more signal;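 also: signal reflects streptavidin binding to arrayed compounds as a control protein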
# Streptavidin (Streptomyces avidinii), sequence (P22629 whole entry, looked up): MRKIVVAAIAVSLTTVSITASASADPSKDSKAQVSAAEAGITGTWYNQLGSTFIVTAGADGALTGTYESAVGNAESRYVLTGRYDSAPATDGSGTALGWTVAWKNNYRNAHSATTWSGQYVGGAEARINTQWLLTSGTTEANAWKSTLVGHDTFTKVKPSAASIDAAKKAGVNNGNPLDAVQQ
# [16] = probe aInhba binding on compound microarray – biochemical, small-molecule microarray, 635/667 nm fluorescence, primary screen (AID 1148); details: higher = more signal;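 also: score merges 667nm spot fluorescence with signal-to-noise for antibody binding to printed compounds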
# Torsin-1A (Homo sapiens) [17] = biological target: Torsin-1A (Homo sapiens) (UniProt O14656); experiment: TOR1A wild-type binding on microarray – cell lysate, small-molecule microarray, lysate, 635/667 nm, primary screen (AID 1149); details: COS7 hTOR1A-WT lysate, 635 nm fluorescence, higher = more signal
# Torsin-1A (Homo sapiens), sequence (O14656 whole entry, looked up): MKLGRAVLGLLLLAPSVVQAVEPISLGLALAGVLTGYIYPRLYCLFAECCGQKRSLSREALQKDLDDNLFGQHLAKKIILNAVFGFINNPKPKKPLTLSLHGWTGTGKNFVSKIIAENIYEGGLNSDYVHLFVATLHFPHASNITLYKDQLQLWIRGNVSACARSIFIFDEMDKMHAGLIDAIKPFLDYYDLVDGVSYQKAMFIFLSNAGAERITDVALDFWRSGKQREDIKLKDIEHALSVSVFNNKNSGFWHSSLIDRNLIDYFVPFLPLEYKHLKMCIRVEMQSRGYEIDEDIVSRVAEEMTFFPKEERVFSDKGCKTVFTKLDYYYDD
# Torsin-1A (Homo sapiens) [18] = biological target: Torsin-1A (Homo sapiens) (UniProt O14656); experiment: torsin A mutant lysate binding on microarrays – cell lysate, small-molecule microarray, COS7 lysate, 635/667 nm fluorescence, primary screen (AID 1150); details: COS7 hTOR1A mutant lysate, 635 nm fluorescence, higher = more signal;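 also: score pools 667 nm emission and signal to noise measuring lysate protein binding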
# [19] = system: Sonic hedgehog protein (Shh); experiment: Sonic hedgehog microarray binding compounds – biochemical, small-molecule microarray, 635/667 nm fluorescence, primary screen (AID 1151); details: 635 nm fluorescence, higher = more signal;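 also: Shh protein binding to compounds spotted on small-molecule microarray slides; score combines spot fluorescence intensity with signal-to-noise across triplicate slides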
Structure (SMILES),composite z-score [1],composite z-score [2],composite z-score [3],composite z-score [4],composite z-score [5],composite z-score [6],z-score [7],composite z-score (Lefty1),composite z-score [8],z-score [9],composite z-score [10],z-score [11],z-score [12],z-score [13],z-score [14],composite z-score [15],composite z-score [16],composite z-score (Torsin-1A (Homo sapiens) [17]),composite z-score (Torsin-1A (Homo sapiens) [18]),composite z-score [19]
CC(=O)NCCCC[C@@H]1NC(=O)[C@@H]2C[C@H](C(=O)NCc3ccc(F)cc3)[C@H](c3ccc(O)cc3)N2C1=O,2.04,0.582,0.244,0.754,1.33,1.22,0.329,0.889,0.182,-0.333 (inactive),0.0547,-0.395 (inactive),0.587 (inactive),0.431 (inactive),0.158 (inactive),0.0542,-0.176,0.821,0.524,1.56
CCOC(=O)C1=C[C@@H](C(C)(C)C)N(S(=O)(=O)c2ccc(C)cc2)[C@H]1c1ccc(Cl)c(Cl)c1,0.978,1.21,0.606,0.968,0.654,0.202,3.07,0.495,0.945,1.34 (inactive),0.28,-4.01 (inactive),0.599 (inactive),0.229 (inactive),0.303 (inactive),1.04,0.196,0.126,0.837,0.202
COCCOC(=O)N1C(=O)[C@@]2(c3cc(C#CCCO)ccc31)[C@H](C(=O)NC[C@H](O)c1ccccc1)[C@H]1C(=O)O[C@H](c3ccccc3)[C@H](c3ccccc3)N1[C@@H]2c1ccc(OCCO)cc1,0.714,1.18,1,0.951,1.28,1.24,-1.27,1.42,0.246,-1.09 (inactive),0.041,-3.14 (inactive),-1.71 (inactive),-1.97 (inactive),-1.18 (inactive),0.738,0.0444,0.269,0.126,1.85
C[N+](C)(C)CCCCNC(=O)[C@H]1C[C@H]2C(=O)N3CCC[C@H]3C(=O)N2[C@H]1c1ccc(O)cc1,2.67,-0.0698,0.446,0.228,1.46,1.81,-0.515,1.49,0.282,-0.679 (inactive),0.554,-0.102 (inactive),0.014 (inactive),-0.821 (inactive),-0.512 (inactive),0.319,-0.164,1.84,1.66,1.86
CC1CC/C=C\[C@H]2OC34C=CCN(CCN5CCOCC5)C(=O)[C@H]3N(CCCCCO)C(=O)[C@@H]4C2C(=O)O1 (stereo not given in full),-0.417,-1.44,-0.197,-1.2,-0.381,-0.206,-0.485,-0.376,-0.577,-0.115 (inactive),0.06,0.362 (inactive),0.658 (inactive),0.0645 (inactive),0.259 (inactive),-0.488,-0.327,-0.0591,-0.352,0.322
Cc1ccc(S[C@]2(C(=O)NCc3ccccc3)CC(=O)N(Cc3cc(C(F)(F)F)cc(C(F)(F)F)c3)[C@@H]2c2ccc(CO)cc2)cc1,-0.0768,-0.469,-0.187,-1.25,0.401,-0.568,-0.0446,-0.0758,-1.01,-0.372 (inactive),-0.492,-0.0639 (inactive),0.315 (inactive),0.829 (inactive),1.21 (inactive),-0.684,-0.126,-1.3,-0.755,0.824
C=C[C@H](C)[C@H](OC(=O)Nc1ccc(OC)cc1)c1ccc(O)c2ccccc12,-0.732,-0.337,-0.208,0.604,0.782,0.39,-1.6,0.47,0.0411,-3.78 (inactive),0.107,-3.55 (inactive),-0.156 (inactive),0.236 (inactive),0.544 (inactive),-0.199,-0.128,0.822,0.16,0.9
COCCOC(=O)N1C(=O)[C@@]2(c3cc(C#CC4=CCCCC4)ccc31)[C@H](C(=O)N1CCN(c3ncccn3)CC1)[C@H]1C(=O)O[C@H](c3ccccc3)[C@H](c3ccccc3)N1[C@@H]2c1ccc(OCCO)cc1,1.07,1.16,0.31,0.229,1.29,1.59,-1.01,1.03,0.232,-1.03 (inactive),0.572,-0.922 (inactive),-0.38 (inactive),-1.57 (inactive),-0.0728 (inactive),0.832,0.471,0.804,0.606,1.04
COc1ccc(C#Cc2ccc3c(c2)[C@]2(C(=O)N3)[C@H](C(=O)N3CCN(c4ncccn4)CC3)[C@H]3C(=O)O[C@H](c4ccccc4)[C@H](c4ccccc4)N3[C@@H]2c2ccc(O)cc2)cc1,0.658,1.2,0.392,0.972,1.2,0.485,-0.799,0.884,0.4,-0.374 (inactive),0.205,-0.629 (inactive),-0.747 (inactive),0.775 (inactive),-0.612 (inactive),1.04,0.13,-0.0852,0.231,0.88
COc1ccc([Si](C)(C)[C@@H]2[C@@H](CCO)O[C@]3(C(=O)N(Cc4ccc(N5C(=O)c6cccc7cccc5c67)cc4)c4ccccc43)[C@H]2C)cc1,-0.0225,-0.797,0.138,-0.518,-1.12,-0.753,1.23,-0.536,0.397,-0.604 (inactive),-0.404,-6.09 (inactive),-0.0686 (inactive),4.11 (inactive),0.201 (inactive),-0.376,-0.0791,-0.565,-0.535,0.0554
